Here are results for four compounds from PubChem BioAssay.

Unmarked numbers belong to inactive results. For some assays here: Measured potencies and affinities stand elsewhere. Activity calls are given as the source filed them. Unless noted, no rule for the calls is given here.

The nature of assay [1]: antimalarial activity against Dd2 strain (AID 2302;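 active = growth inhibition above 50% at the single 2 µM test dose, taken to imply half-maximal potency below 2 µM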;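 also: 0% = DMSO untreated growth and 100% = chloroquine plus artemisinin killed control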). The settings on record: P. falciparum Dd2 in RBCs, LDH growth readout, 72 h; at 2 µM; stronger effect = higher value.
Assay [2] can be described thus: HepG2 cytotoxicity, primary screen, cytotoxicity control for P. falciparum antimalarial project, cell-based, ATP luminescence (AID 2303;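 active = inhibition above 50%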;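 also: 0% = DMSO wells and 100% = digitonin-killed cells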). The settings on record: HepG2 viability, 24-48 h, at 10 µM, stronger effect = higher value.
Assay [3] deals with L-lactate dehydrogenase (Plasmodium falciparum (isolate CDC / Honduras)) (UniProt Q27743). Put plainly: PfLDH activity inhibition – cell lysate, 3D7 strain, counter-screen for P. falciparum growth inhibition project (AID 2304).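 Also: 0% = vehicle and 100% = reference inhibitor.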 The settings on record: P. falciparum 3D7 crude extract, LDH APAD/NBT absorbance; at 2 µM; stronger effect = higher value. In general terms: A counterscreen serves to expose hits that act by an unwanted route or on another target.
Chain of L-lactate dehydrogenase (Plasmodium falciparum (isolate CDC / Honduras)) (Q27743 whole entry, looked up): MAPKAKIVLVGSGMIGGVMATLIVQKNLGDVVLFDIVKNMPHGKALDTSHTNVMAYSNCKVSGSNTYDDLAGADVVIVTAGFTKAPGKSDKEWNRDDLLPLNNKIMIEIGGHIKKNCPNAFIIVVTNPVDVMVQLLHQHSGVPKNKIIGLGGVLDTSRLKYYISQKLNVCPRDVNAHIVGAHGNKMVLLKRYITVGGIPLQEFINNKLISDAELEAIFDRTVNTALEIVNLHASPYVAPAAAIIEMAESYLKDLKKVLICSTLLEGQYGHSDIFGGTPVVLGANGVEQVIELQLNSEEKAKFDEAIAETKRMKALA

A short description of assay [4]: inhibition of 3D7 malaria parasite growth – strain 3D7 (AID 2306).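 Also: 0% = DMSO wells and 100% = chloroquine plus artemisinin control wells.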 The following applies: P. falciparum 3D7 erythrocytic growth, LDH absorbance, 72 h; at 2 µM; stronger effect = higher value.
The target of assay [5] is Calcium-dependent protein kinase 1 (Plasmodium falciparum (isolate 3D7)) (UniProt P62344). Put plainly: PfCDPK1 kinase inhibitors, biochemical, TCAMS library (AID 1159585; cut-off not given, nearly all actives have IC50 up to about 0.98 µM;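 also: inhibitors leave more ATP so luminescence rises with inhibition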). The settings on record: recombinant PfCDPK1, Kinase-Glo ATP depletion luminescence.
Chain of Calcium-dependent protein kinase 1 (Plasmodium falciparum (isolate 3D7)) (P62344 whole entry, looked up): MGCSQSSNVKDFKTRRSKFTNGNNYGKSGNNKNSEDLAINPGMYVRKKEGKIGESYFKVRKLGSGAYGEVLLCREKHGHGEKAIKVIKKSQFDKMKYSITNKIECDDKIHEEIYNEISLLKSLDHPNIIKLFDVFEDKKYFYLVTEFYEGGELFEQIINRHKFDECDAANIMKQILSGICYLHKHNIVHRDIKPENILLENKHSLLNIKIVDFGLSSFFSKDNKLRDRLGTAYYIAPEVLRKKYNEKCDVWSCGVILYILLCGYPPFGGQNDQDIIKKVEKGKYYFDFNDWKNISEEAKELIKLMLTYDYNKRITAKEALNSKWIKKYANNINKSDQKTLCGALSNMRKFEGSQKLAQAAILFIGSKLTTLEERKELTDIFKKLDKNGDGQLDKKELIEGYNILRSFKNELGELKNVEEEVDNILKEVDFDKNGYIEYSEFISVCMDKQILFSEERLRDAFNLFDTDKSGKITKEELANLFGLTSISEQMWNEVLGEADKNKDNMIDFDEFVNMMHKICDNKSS
Assay [6] concerns the target Plasmodium falciparum protein kinase 6 (PK6, PF3D7_1337100) (UniProt Q8IDW1). Put plainly: PfPK6 kinase inhibitors, biochemical, TCAMS library (AID 1159586). The following applies: recombinant PfPK6, Kinase-Glo ATP depletion luminescence.
Assay [7] deals with Protein kinase 7 (PK7), Plasmodium falciparum 3D7 (PF3D7_0213400) (UniProt Q7YTF7). Description: inhibition of Plasmodium PK7 catalytic activity – biochemical, TCAMS antimalarial set, Kinase-Glo luminescence (AID 1159587). The following applies: recombinant PfPK7, Kinase-Glo ATP depletion luminescence.
Chain of Protein kinase 7 (PK7), Plasmodium falciparum 3D7 (PF3D7_0213400) (Q7YTF7 1-343): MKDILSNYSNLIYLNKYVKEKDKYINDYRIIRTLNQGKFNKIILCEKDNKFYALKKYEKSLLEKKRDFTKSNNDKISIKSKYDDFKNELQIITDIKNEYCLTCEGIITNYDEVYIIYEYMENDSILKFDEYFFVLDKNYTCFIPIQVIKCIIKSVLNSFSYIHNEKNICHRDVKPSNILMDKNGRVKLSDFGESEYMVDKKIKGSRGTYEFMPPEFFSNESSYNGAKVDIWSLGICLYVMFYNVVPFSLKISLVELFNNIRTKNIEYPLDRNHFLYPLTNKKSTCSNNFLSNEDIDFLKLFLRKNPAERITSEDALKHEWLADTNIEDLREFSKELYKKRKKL
The target of assay [8] is Calcium-dependent protein kinase 4 (Plasmodium falciparum (isolate 3D7)) (UniProt Q8IBS5). Description: PfCDPK4 kinase inhibitors, biochemical, TCAMS library (AID 1159588; cut-off not given, nearly all actives have IC50 up to about 0.91 µM). The following applies: recombinant PfCDPK4, Kinase-Glo ATP depletion luminescence.
Chain of Calcium-dependent protein kinase 4 (Plasmodium falciparum (isolate 3D7)) (Q8IBS5 whole entry, looked up): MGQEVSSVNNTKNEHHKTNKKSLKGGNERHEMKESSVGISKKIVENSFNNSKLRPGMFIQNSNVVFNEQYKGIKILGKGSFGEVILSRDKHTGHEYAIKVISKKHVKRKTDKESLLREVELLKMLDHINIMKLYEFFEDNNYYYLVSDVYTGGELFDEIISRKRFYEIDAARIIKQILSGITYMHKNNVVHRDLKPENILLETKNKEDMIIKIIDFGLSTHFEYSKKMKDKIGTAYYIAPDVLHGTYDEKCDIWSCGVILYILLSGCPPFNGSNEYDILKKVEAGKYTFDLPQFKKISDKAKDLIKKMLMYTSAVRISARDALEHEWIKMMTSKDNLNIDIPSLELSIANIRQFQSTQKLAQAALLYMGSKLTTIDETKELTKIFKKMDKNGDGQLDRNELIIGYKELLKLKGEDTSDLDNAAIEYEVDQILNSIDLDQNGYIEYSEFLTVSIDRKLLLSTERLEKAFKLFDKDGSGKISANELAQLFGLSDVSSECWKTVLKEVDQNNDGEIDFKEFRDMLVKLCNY

Chain of Plasmodium falciparum protein kinase 6 (PK6, PF3D7_1337100) (Q8IDW1 1-305): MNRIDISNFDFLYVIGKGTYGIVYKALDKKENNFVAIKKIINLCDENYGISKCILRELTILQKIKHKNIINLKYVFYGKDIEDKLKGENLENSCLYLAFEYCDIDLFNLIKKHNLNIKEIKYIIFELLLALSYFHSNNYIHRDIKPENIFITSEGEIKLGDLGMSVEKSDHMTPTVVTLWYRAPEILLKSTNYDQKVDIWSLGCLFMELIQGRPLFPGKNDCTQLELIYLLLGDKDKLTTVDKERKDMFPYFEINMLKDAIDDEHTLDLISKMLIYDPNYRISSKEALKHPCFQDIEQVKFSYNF

On to `O=C(Nc1cccc(-c2ccc(CN3CCC(O)CC3)cc2)c1)c1ccc(Cl)cc1`, for which the growth inhibition is 8% in assay [1] and 95% (active) in assay [4]. For the same compound, the values for the inhibition in assay [2] and in assay [3] were 46% and 4%, respectively. Moreover, the result in assay [5], in assay [6], in assay [7] and in assay [8] was inactive.
As for `COc1cc(Cn2ccc3c4c(N)nc(N)nc4ccc32)cc(OC)c1OC`, the growth inhibition in assay [1] was 97% (active); in assay [4], 94% (active). For the same compound, the inhibition in assay [2] was 66% (active); in assay [3] it was 3%. Besides, the result in assay [5], in assay [6], in assay [7] and in assay [8] was inactive.
Consider `O=C(NC1CCCCN(Cc2ccccc2O)C1)c1cccc(C(F)(F)F)c1` (configuration not stated), for which the growth inhibition in assay [1] was 64% (active); in assay [4], 93% (active). The results for the inhibition in assay [2] and in assay [3] were -4% and -6%, respectively. The outcome in assay [5], in assay [6], in assay [7] and in assay [8] was inactive.
Take `N#Cc1ccc(NC(=O)Nc2ccc(OC(F)(F)F)cc2)cc1`: the growth inhibition in assay [1] was 91% (active); in assay [4] it was 98% (active). In addition, the inhibition in assay [2] is 43%; in assay [3] it was 0%. Moreover, the result in assay [5], in assay [6], in assay [7] and in assay [8] was inactive.

By inhibition is commonly meant the drop in the measured response relative to a control, in per cent.
